Screening data (PubChem)
This is one part of a sample in which hits are shown more often than they occur.
IDE exosite FP: exo-site inhibitors of human insulin-degrading enzyme; P14735; actives 6.3% (n = 17,000); z-score at 20 µM; purified IDE, FL-6b probe fluorescence polarization; stronger effect = lower value;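 active = z-score of -3 or lower, meaning strong loss of probe binding signal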;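 note: His-tagged human IDE residues 42-1019 made in E. coli with 30 nM FL-6b probe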
Each line names hits and unclear results; the compound was inactive in the other large screens; ! = a repeat was not active.

O=C(C1CCCCC1)N1CC(=O)N2[C@@H](CO)[C@H](c3ccc(C#Cc4cccc(F)c4)cc3)[C@@H]2C1	none
N#C[C@H]1[C@@H](c2ccccc2-c2ccccc2F)[C@H](CO)N1C(=O)c1cccc(F)c1	none
C/C=C/c1ccc([C@H]2[C@@H](CO)N(C(=O)CC)[C@@H]2CNC(=O)c2ccncc2)cc1	none
CO[C@H]1CN(C)C(=O)c2cc(NC(=O)c3ccc(Oc4ccccc4)cc3)ccc2OC[C@@H](C)NC[C@H]1C	IDE exosite FP -7.9
COc1cccc(-c2ccc([C@H]3[C@H](CO)N4C(=O)CN(C(=O)C5CCCCC5)C[C@@H]34)cc2)c1	IDE exosite FP -5.6
COc1ccc(C#Cc2ccc([C@H]3[C@H](CO)N4C(=O)CN(C(=O)c5ccccc5)C[C@@H]34)cc2)cc1	none
COc1ccc(C#Cc2ccc([C@@H]3[C@H](CO)N4CCCCN(S(=O)(=O)c5ccccc5)C[C@@H]34)cc2)cc1	none
COc1ccccc1CN1CC[C@@H]2[C@H]1c1cc(C3=CCCCC3)ccc1N[C@@H]2CO	none
O=C(c1ccncc1)N1CC2(C1)[C@H](c1ccccc1)[C@H](CO)N2CC1CC1	none
CC(C)CC#Cc1ccc([C@H]2[C@H]3CN(C(=O)NC4CCCC4)CCCCN3[C@H]2CO)cc1	none
COc1ccccc1-c1ccccc1[C@@H]1[C@H](C#N)N(C(=O)C2CCOCC2)[C@H]1CO	none
N#C[C@@H]1[C@@H](c2ccc(-c3ccccc3)cc2)[C@H](CO)N1C(=O)Cc1ccccc1	none
Cc1ccccc1S(=O)(=O)N1CCCCN2[C@H](CO)[C@H](c3ccc(-c4cncnc4)cc3)[C@@H]2C1	none
CCC(=O)N1[C@H](CNC(=O)COC)[C@H](c2ccc(-c3ccccc3)cc2)[C@@H]1CO	none
CC(C)NC(=O)N1CCCCN2[C@H](CO)[C@H](c3ccc(Br)cc3)[C@H]2C1	none
C/C=C/c1ccc([C@@H]2[C@@H](C#N)N(C(=O)Cc3ccccn3)[C@@H]2CO)cc1	none
O=C(c1ccccc1F)N1CC(=O)N2[C@H](CO)[C@H](c3ccc(C#Cc4ccccc4)cc3)[C@@H]2C1	none
COc1cccc(-c2ccc([C@@H]3[C@H]4CN(C(=O)C5CCCCC5)CC(=O)N4[C@H]3CO)cc2)c1	IDE exosite FP -7.6
COc1ccc(C#Cc2ccc([C@@H]3[C@H](CO)N4CCCCN(Cc5ccncc5)C[C@@H]34)cc2)cc1	none
OC[C@H]1[C@H](c2ccc(C#CC3CCCC3)cc2)[C@@H]2CN(CCC(F)(F)F)CCCCN12	none
COc1ccccc1C#Cc1ccc([C@H]2[C@H](CO)N3CCCCN(S(C)(=O)=O)C[C@@H]23)cc1	IDE exosite FP -8.1
CCC(=O)N1CC(=O)N2[C@H](CO)[C@@H](c3ccc(-c4ccncc4)cc3)[C@H]2C1	none
CC(=O)N1CC(=O)N2[C@@H](CO)[C@H](c3ccc(-c4cccc(C(=O)N(C)C)c4)cc3)[C@@H]2C1	none
O=C(c1ccncc1)N1CCCCN2[C@H](CO)[C@H](c3ccc(-c4ccccc4)cc3)[C@@H]2C1	none
N#C[C@@H]1[C@@H](c2ccc(-c3ccccc3)cc2)[C@@H](CO)N1C(=O)Cc1ccncc1	IDE exosite FP -4
CCCNC(=O)N1[C@@H]2CNC[C@H]1C2c1ccc(-c2ccc(C)cc2)cc1 (stereo not given in full)	IDE exosite FP -3.2!
C[C@@H]1CN([C@H](C)CO)C(=O)CCCn2nncc2CO[C@@H]1CN(C)Cc1ccccc1C(=O)O	none
OC[C@H]1[C@@H](c2ccc(-c3ccc(F)cc3)cc2)[C@@H]2CN(Cc3ccncc3)CCCCN12	none
O=C(CN1CCOCC1)N1CCCCN2[C@@H](CO)[C@H](c3ccc(C#Cc4ccccc4)cc3)[C@@H]2C1	IDE exosite FP -7.1
CO[C@H]1CN(C)C(=O)c2cc(NC(=O)C3CCCCC3)ccc2OC[C@@H](C)N(Cc2cccnc2)C[C@@H]1C	none
CO[C@H]1CN(C)C(=O)c2cc(NC(=O)c3ccc(F)cc3)ccc2OC[C@@H](C)N(C(=O)CC2CC2)C[C@H]1C	none
O=C(Nc1ccccc1F)N1CC(=O)N2[C@H](C1)[C@@H](c1ccc(C#Cc3ccc(F)cc3)cc1)[C@@H]2CO	none
COc1cccc(-c2ccc([C@H]3[C@@H](CO)N4CCCCN(C(=O)NC(C)C)C[C@@H]34)cc2)c1	IDE exosite FP -5.8
CCCC#Cc1ccc([C@@H]2[C@H]3CN(S(C)(=O)=O)CCCCN3[C@H]2CO)cc1	none
C[C@@H]1CC=CC[C@@H](c2ccccc2)NC(=O)[C@@H](C)N(C)C(=O)c2ccccc2O1 (mixture of isomers)	none
Cc1cccc(S(=O)(=O)N2CCCCN3[C@@H](CO)[C@@H](c4ccc(C#C[C@H](C)O)cc4)[C@@H]3C2)c1	none
O=C(Cc1ccccn1)N1CC2(C1)[C@@H](c1ccccc1)[C@@H](CO)N2C(=O)c1ccncc1	IDE exosite FP -3.3
Cc1ccc(-c2ccc([C@@H]3[C@H]4CN(C(=O)Nc5ccccc5)CCCCN4[C@H]3CO)cc2)cc1	none
O=C1CN(Cc2ccccc2)C[C@@H]2[C@@H](c3ccc(-c4ccccc4F)cc3)[C@@H](CO)N12	IDE exosite FP -4.7
C/C=C/c1ccc([C@@H]2[C@H](CO)N(C(=O)CC)[C@H]2CNC(=O)C2CC2)cc1	none
CC(=O)N1CCCCN2[C@H](CO)[C@H](c3ccc(-c4cccc(C)c4)cc3)[C@@H]2C1	none
O=C(C[C@@H]1CC[C@@H]2[C@H](COC[C@@H](O)CN2CC2CCOCC2)O1)NCC1CCCCC1	none
CCCNC(=O)N(C)C[C@@H]1Oc2ncc(C#CC3CCCCC3)cc2C(=O)N([C@H](C)CO)C[C@@H]1C	none
COc1ccccc1-c1ccccc1[C@H]1[C@@H](C#N)N(C(=O)C2CCC2)[C@@H]1CO	none
N#C[C@@H]1[C@H](c2ccccc2)[C@H](CO)N1C(=O)Cc1ccccc1	none
COc1ccc(-c2ccc([C@H]3[C@H](CO)N4CCCCN(C(=O)NC(C)C)C[C@@H]34)cc2)cc1	IDE exosite FP -7.3
O=C(c1cccc(F)c1)N1CC(=O)N2[C@H](C1)[C@@H](c1ccc(-c3ccccc3)cc1)[C@@H]2CO	IDE exosite FP -3.4
CCC(=O)N1CCCCN2[C@H](CO)[C@@H](c3ccc(C#CCOC)cc3)[C@@H]2C1	none
CCCNC(=O)N1CCC2(CC1)CN(Cc1cccc(OC)c1)[C@@H](CO)c1[nH]c3cc(OC)ccc3c12	IDE exosite FP -3.1
CC(=O)N1CCCCN2[C@H](C1)[C@H](c1ccc(-c3ccccc3)cc1)[C@@H]2CO	none
N#C[C@H]1[C@H](c2ccc(-c3ccccc3)cc2)[C@H](CO)N1C(=O)Cc1ccccc1	none
CO[C@H](CN(C)Cc1nccs1)[C@H](C)CN([C@@H](C)CO)S(=O)(=O)c1ccc(F)cc1	none
O=C([C@H]1N[C@H]2c3ccc(/C=C/c4ccccc4)c(=O)n3C[C@H]2[C@@H]1CO)N1CCCCC1	none
CC(C)NC(=O)N1[C@@H]2CNC[C@H]1C2c1ccc(/C=C/c2ccccc2)cc1 (stereo not given in full)	none
CN1CCCCN2[C@H](CO)[C@@H](c3ccc(C#Cc4ccccc4F)cc3)[C@@H]2C1	IDE exosite FP -8.6
CC(C)CC#Cc1ccc([C@@H]2[C@@H](CO)N3CCCCN(S(=O)(=O)Cc4ccccc4)C[C@@H]23)cc1	none
O=C(C1CCCCC1)N1CC(=O)N2[C@H](CO)[C@H](c3ccc(-c4ccccc4F)cc3)[C@@H]2C1	none
COCC(=O)N1[C@H](C(=O)NCc2ccccc2)[C@@H](CO)[C@@H]2Cn3c(cccc3=O)[C@@H]21	none
CO[C@@H]1CC[C@@H]2CCOc3c(C#N)cccc3C(=O)N(C)C[C@@H](c3ccccc3)CC(=O)N(C)C[C@@H]1O2	none
